Screening data: PubChem BioAssay, National Center for Advancing Translational Sciences (NCATS)
In the library only some 21% were active in any assay of this set; here they are far more common.
VP16 counter = counter-screen for ROR gamma inhibitors: Gal4-VP16 reporter. AID 2546. 310,000 tested, 3.5% active. Potency, µM (titrated, usually from 53.6 µM), inactives show at the highest dose activity, negative = inhibition, actives largely listed as inhibitors. Drosophila S2 Gal4-VP16 UAS-luciferase, luminescence, 20 h;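 also: Gal4-VP16 expression switched on by copper sulfate through the metallothionein promoter; potency is read from the fitted curve at half-maximal effect; nearly all actives have a fitted effect of over 50% in size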
ELG1 repair inh = inhibitors of ELG1-dependent DNA repair in HEK293T cells. HEK293T ELG1-luciferase reporter, luminescence, 16 h; DNA damage induced by 5-fluorouridine. Potency, µM (series often up to 46.1 µM), for inactives: at the highest dose activity change, negative = inhibition, usual class: inhibitors. 330,000 tested, 2.3% active; also: potency is read from the fitted curve at half-maximal effect; nearly all actives have a fitted effect of over 55% in size
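Step one: seed 2,000 cells per well. Step two: pin-transfer compound or DMSO alongside 5-fluorouridine. Step three: incubate 16 hr, 37 °C, 5% CO2. Step four: add ONE-Glo, wait 30 min, read luminescence.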
TDP1 cell noCPT = qHTS for Inhibitors of human tyrosyl-DNA phosphodiesterase 1 (TDP1): qHTS in cells in absence of CPT; 420,000 tested, 15% active; DT40 Tdp1-/- hTDP1 cells, no CPT, ATP luminescence, 48 h; Potency, µM (highest dose often 46.2 µM), for inactives: top-dose activity change, negative = growth inhibition, hits mostly inhibitors; also: potency is read from the fitted curve at half-maximal effect; nearly all actives have a fitted effect of over 55% in size
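Stably hTDP1-transfected Tdp1-null chicken DT40 cells were treated with library compounds minus camptothecin and grown for at least 48 hr at 37 °C, after which cellular ATP was quantified by luminescence.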
IL-1B inflam inh = inflammasome signaling inhibition, IL-1 beta readout | activity change, % at 57.5 µM | 360,000 tested, 4.7% active | THP-1 LPS/ATP IL-1B secretion, AlphaLISA, 16 h; active compounds read low; in the data active = activity change below about -50%; inconclusive = mostly about -30% to -49%
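Secreted IL-1B measured by AlphaLISA bead assay after 16 h compound exposure of THP-1 cells; compounds (final up to 57.5 uM) added 1 h before LPS (250 ng/mL) and ATP (1.25 mM) stimulation; lower signal means less secretion.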
RORg inh = ROR gamma (mouse) transcription inhibition; 310,000 tested, 5.4% active; Potency, µM (series often up to 53.6 µM), without a hit: at the highest dose activity change, negative = inhibition, hits mostly inhibitors; P51450; Drosophila S2 Gal4-RORgamma UAS-luciferase reporter, 20 h; also: potency is read from the fitted curve at half-maximal effect; nearly all actives have a fitted effect of over 60% in size
Target sequence (P51450 whole entry, looked up, the tested form may be a part): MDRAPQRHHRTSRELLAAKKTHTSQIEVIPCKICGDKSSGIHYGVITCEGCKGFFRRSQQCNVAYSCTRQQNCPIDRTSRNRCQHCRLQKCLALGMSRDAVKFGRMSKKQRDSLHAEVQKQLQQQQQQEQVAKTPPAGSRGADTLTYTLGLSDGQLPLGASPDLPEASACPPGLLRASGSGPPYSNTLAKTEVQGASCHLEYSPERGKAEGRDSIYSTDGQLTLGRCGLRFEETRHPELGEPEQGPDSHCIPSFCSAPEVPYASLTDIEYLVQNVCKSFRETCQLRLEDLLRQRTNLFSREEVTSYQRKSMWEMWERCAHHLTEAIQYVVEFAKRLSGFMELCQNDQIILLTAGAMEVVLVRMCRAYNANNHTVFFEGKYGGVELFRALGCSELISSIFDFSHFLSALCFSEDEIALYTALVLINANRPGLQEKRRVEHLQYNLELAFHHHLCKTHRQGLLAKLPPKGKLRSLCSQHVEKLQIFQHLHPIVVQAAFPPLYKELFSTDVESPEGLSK
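Drosophila S2 cells stably expressing Gal4-DBD/mouse RORγ fusion under metallothionein promoter plus UAS-luciferase; compound 1 h, then 700 uM CuSO4 induction for 20 h at ambient temperature; inhibition read as reduced luminescence.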
TDP1 cell CPT = growth inhibition of DT40 Tdp1-/-;hTDP1 cells with camptothecin (screen for TDP1 inhibitors). Potency, µM (doses to about 46.2 µM), for the others: at the top dose activity change, negative = growth inhibition, usual class: inhibitors. chicken DT40 Tdp1-/-;hTDP1 cells + 20 nM CPT, ATP luminescence, 48 h. 420,000 tested, 12% active; also: potency is read from the fitted curve at half-maximal effect; nearly all actives have a fitted effect of over 55% in size
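Cell growth measured by CellTiter-Glo luminescence after a minimum 48 h, 37 C compound exposure with 20 nM CPT in Tdp1-knockout DT40 cells stably expressing hTDP1, seeded 400/well; qHTS titration format.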
Starred values were filed as active, the others as inactive; ? = inconclusive; nt = no result shown; [ ] = remark or other dose. Unless noted, calls follow the shape of the dose curve; as a rule, active = well fitted curve in the direction sought with a large enough effect; inconclusive = small, poorly fitted or top-dose-only effect, or another doubt; inactive = no such curve, though single readings can be large; an effect the other way counts as inactive or inconclusive. % is scaled to controls: 0 for no effect and ±100 for the full control effect.

SMILES | VP16 counter | ELG1 repair inh | TDP1 cell noCPT | IL-1B inflam inh | RORg inh | TDP1 cell CPT
CCc1ccc(-c2cn3c(n2)sc2cc(C(=O)NCCc4ccc(OC)cc4OC)ccc23)cc1 | nt | nt | 16.4µM* | nt | nt | 23.1µM*
Cc1ccc(C(=O)N/N=C/c2ccc(-c3ccc(Br)cc3[N+](=O)[O-])o2)o1 | ? | ? | ? | -85.1* | ? | ?
Cc1cc(C)cc(-n2ccnc2SCC(=O)Nc2ccccc2F)c1 | nt | nt | 16.4µM* | nt | nt | 23.1µM*
CCOC(=O)C1=C(C)NC(C)=C(C(=O)OCC)C1C(=O)OCC(=O)N(C)Cc1ccccc1 | nt | ? | -27.5% | ? | nt | -5.7%
O=C(Nc1ccc(OC(F)(F)F)cc1)c1ccc2nccnc2c1 | -3.5% | ? | ? | 3.6 | 44.5% | -96.4%
COc1ccc(CCNC(=O)Cn2c(=O)nc(-c3ccccc3F)c3cc(Cl)ccc32)cc1OC | nt | nt | -27.2% | nt | nt | -6.8%
Cc1noc(C)c1-c1cncnc1Nc1ccccc1 | 14.4% | nt | 13.5% | nt | 21.2% | 18.2%
O=[N+]([O-])c1cc(F)cc(F)c1Nc1ccc(F)cc1 | nt | nt | -4.9% | -0.5 | nt | -20.5%
COC(=O)c1sc(S(=O)(=O)N2CCN(c3ccccc3F)CC2)c(C(=O)OC)c1C | nt | -26.0% | ? | 2.4 | nt | 14.6µM*
O=C(CC1SC(=O)N(c2ccccc2)C1=O)Nc1cccc2ccccc12 (stereo unspecified) | 3.8% | -6.0% | 5.17µM* | -0.4 | -28.2% | 3.26µM*
COC(=O)Cn1c(=O)c2c(nc(Br)n2Cc2ccccc2Cl)n(C)c1=O | -7.0% | 4.9% | ? | 6.1 | -28.1% | ?
CCN1C(C(=O)c2ccccc2)=C(OC(=O)C(C)C)c2ccccc2S1(=O)=O | nt | nt | 5.17µM* | nt | nt | 6.51µM*
CCOC(=O)c1cc(-c2ccccc2)n(CCC(=O)Nc2cc(OCC)ccc2OCC)c1C | nt | nt | ? | nt | nt | 16.4µM*
COc1ccc(/C=C2\N=C(SC)N(C)C2=O)cc1 | -17.9% | ? | -3.5% | 3.3 | 3.5% | -3.5%
O=C(/C=C/c1ccc([N+](=O)[O-])cc1)c1ccco1 | -7.4% | -12.2% | ? | 0.0 | 0.8% | ?
COc1ccc(C(CNC(=O)c2cccc(NC(=O)c3cccs3)c2)N2CCCC2)cc1 (stereo unspecified) | nt | -17.5% | ? | -10.7 | nt | ?
CCOC(=O)c1ccc(-n2c(CN3CCC(O)CC3)nc3ccc([N+](=O)[O-])cc3c2=O)cc1 | 4.8% | -19.8% | ? | 0.0 | 23.8% | 20.6µM*
O=C(c1ccc(Cl)c([N+](=O)[O-])c1)N(Cc1ccc(F)cc1)C1CCS(=O)(=O)C1 (stereo unspecified) | 7.5% | ? | ? | -94.7* | 11.0% | 6.2%
CC(C)n1c(=N)c(C(=O)NCCc2ccccc2)cc2c(=O)n3ccccc3nc21 | -3.7% | 16.5% | ? | -51.9* | -10.8% | -25.4%
Cc1ccc(OCC(=O)N2N=C(c3cccnc3)CC2(O)C(F)(F)F)cc1C (stereo unspecified) | ? | -19.8% | ? | -6.4 | -43.1% | 16.4µM*
COc1ccc(NC(=S)NCCN2CCOCC2)cc1 | -5.3% | 12.5% | 9.2% | 2.7 | -36.1% | -4.0%
O=C1C2C(c3ccccc3)CC=CC2[C@H](c2ccc3ccccc3c2)N1Cc1ccccc1 (stereo partly specified) | -0.4% | -28.5% | 23.1µM* | -19.6 | 26.3% | 20.6µM*
O=C(N/N=C/c1ccccn1)C1CC1 | 10.3% | ? | -13.0% | 40.3 | 15.3% | 1.2%
CCOc1ccc(C2C=C(c3ccccc3)Nc3ncnn32)cc1 (stereo unspecified) | 7.4% | -12.5% | nt | nt | -26.1% | nt
c1ccc(CCNc2c3c(nc4ncnn24)CCC3)cc1 | ? | ? | ? | -10.0 | -38.9% | ?
SMILES | VP16 counter | ELG1 repair inh | TDP1 cell noCPT | IL-1B inflam inh | RORg inh | TDP1 cell CPT
Cc1cc(C)cc(N2CC(O)=C(c3nc4ccccc4c(=O)[nH]3)C2=N)c1 | -9.1% | -12.3% | 9.2µM* | 47.8 | -17.0% | 13µM*
COc1ccc(C(=O)N2c3ccccc3C=CC2C#N)cc1 (stereo unspecified) | 1.2% | -28.0% | ? | 33.4 | 23.4% | -22.9%
Cc1ccccc1S(=O)(=O)Cc1ccc(C(=O)NCCN(C)Cc2ccccc2)o1 | -11.1% | 5.8% | -6.4% | 7.1 | 7.6% | -27.6%
Cc1cc(C)n2c(NCc3ccccc3)c(CCc3ccccc3)nc2n1 | nt | nt | ? | 41.5 | nt | ?
Cc1ccc2cc(C(c3nnnn3C3CCCC3)N(Cc3cccnc3)Cc3ccco3)c(=O)[nH]c2c1 (stereo unspecified) | 1.0% | ? | ? | ? | -23.0% | ?
COc1cccc(Cn2c(=O)cnc3cnc(N4CCN(C)CC4)nc32)c1 | -9.7% | nt | -12.9% | nt | 35.3% | ?
CC1CC(=O)NN=C1c1cccs1 (stereo unspecified) | -22.4% | ? | 0.7% | -9.5 | ? | 3.7%
Cc1[nH]c2ccccc2c1C(=O)COC(=O)c1nccnc1N | nt | ? | 8.6% | -29.5 | nt | -3.4%
Cc1ccc(C)c(NC(=O)c2cnn3ccccc23)c1 | 14.8% | ? | 11.6µM* | 39.5 | 28.3% | 5.8µM*
COc1ccc(-c2noc(CSc3nnc(C)n3-c3ccc(C)c(C)c3)n2)c(OC)c1 | nt | nt | 18.4µM* | nt | nt | ?
CSc1ncccc1C(=O)OCC(=O)N(CC(C)C)c1c(N)n(Cc2ccccc2)c(=O)[nH]c1=O | -6.7% | -12.3% | 4.7% | -18.3 | -7.8% | 15.6%
CCn1c(/C=C2\C(=O)Nc3ccccc32)nc2ccccc2c1=O | -5.8% | ? | 16.4µM* | ? | 13.1% | ?
CCO[C@H]1OC(C(=O)N2CCN(Cc3ccc4c(c3)OCO4)CC2)=C[C@@H](c2ccc(C(F)(F)F)cc2)[C@@H]1CCCO | -12.9% | ? | 23.1µM* | -76.7* | -33.9% | 18.4µM*
O=c1c2ccccc2sn1-c1ccc(Cl)c(S(=O)(=O)N2CCOCC2)c1 | nt | nt | 3.16µM* | nt | nt | 1.41µM*
Cc1ccc(C(=O)NCCCNC(=O)Cc2ccc(Cl)cc2)cn1 | nt | 11.9% | -18.1% | 18.1 | nt | -1.7%
Cc1ccc(NC(=O)CN(Cc2ccco2)Cc2ccccc2O)cc1C | 10.0% | ? | ? | -61.8* | ? | ?
O=C(OCC(=O)N1N=C(c2ccc(Cl)cc2)CC1c1ccco1)c1ccco1 (stereo unspecified) | 6.9% | ? | ? | -2.6 | -25.1% | -30.0%
CC1(C)CC(=O)C2=C(C1)OC1=C(C(=O)CC(C)(C)C1)C2c1ccccc1Cl | nt | nt | ? | 19.7 | nt | ?
